D1 antag: Antagonist of Human D 1 Dopamine Receptor: qHTS; activity change, negative = inhibition, % at 10 µM; 3.2% of 360,000 active; HEK293 TREx D1 cells, calcium flux, dopamine EC80; stronger effect = lower value; in the data active means activity change below about -30%
Target sequence (P21728 whole entry, looked up): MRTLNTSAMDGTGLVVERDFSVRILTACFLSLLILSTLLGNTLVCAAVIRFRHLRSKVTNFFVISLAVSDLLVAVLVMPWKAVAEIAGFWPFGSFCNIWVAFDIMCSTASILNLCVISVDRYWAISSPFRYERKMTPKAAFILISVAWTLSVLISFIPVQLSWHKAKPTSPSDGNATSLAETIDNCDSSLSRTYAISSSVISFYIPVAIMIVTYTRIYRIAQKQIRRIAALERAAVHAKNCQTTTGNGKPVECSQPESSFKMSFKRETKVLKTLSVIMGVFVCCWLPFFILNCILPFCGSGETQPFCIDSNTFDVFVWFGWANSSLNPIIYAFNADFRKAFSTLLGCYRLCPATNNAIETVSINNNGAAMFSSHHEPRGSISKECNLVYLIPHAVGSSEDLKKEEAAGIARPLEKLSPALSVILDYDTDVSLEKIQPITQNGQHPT
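Tetracycline-induced HEK293 T-REx cells with force-coupled D1 receptor were loaded with a no-wash calcium dye. Compound was added after a 10 s baseline and read kinetically for 180 s; EC80 dopamine was then added and calcium flux followed another 180 s.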
Glioma ERSR ind: qHTS for Inducers of the Endoplasmic Reticulum Stress Response (ERSR) in Human Glioma: qHTS; U87-MG GRP78 promoter luciferase reporter, 16 h; Potency, µM, usual class: activators; 0.02% of 420,000 active; AID 602332, 2012; active means well fitted activation curve with a large enough effect; further: series mostly up to about 76 µM; nearly all actives have a fitted effect of over 35% in size
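Stably transfected U87-MG human glioma cells carrying a GRP78-based luminescent sensor were seeded at 1000 cells/well, pin-dosed with compounds and incubated 16 h. Luciferase reagent was then added, and end-point luminescence was read after 10 min at room temperature.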
TRHR PAM: qHTS for Small Molecule Agonists and Allosteric Enhancers of Human TRH Receptor: Primary Screen for Enhancers | AID 493056, 2011 | TRHR cells, fluo-8 calcium fluorescence, EC20 TRH enhancement | 0.66% of 360,000 active | enhancement, % at 2 µM; in the data active means enhancement above about 30%
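Enhancer read-out: after compound pinning and an initial kinetic agonist-mode read, an EC20 of TRH (10 nM final) was injected and fluo-8 calcium signal (Ex 480/Em 530) followed at 1 s/cycle for 100 cycles in TRHR-expressing cells.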
TRHR agonist: qHTS for Small Molecule Agonists and Allosteric Enhancers of Human TRH Receptor: Primary Screen for Agonists; Thyrotropin-releasing hormone receptor (Homo sapiens), P34981; TRHR cells, calcium flux fluo-8, FDSS agonist mode; activation, % at 2 µM; 0.18% of 360,000 active; AID 493084, 2011
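TRHR-expressing cells loaded with fluo-8 calcium dye; 23 nL library compound pin-transferred, kinetic FDSS fluorescence (Ex 480/Em 530) recorded about 180 s for agonist-induced calcium release, before a 10 nM TRH EC20 addition for potentiator mode.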
D1 PAM: Potentiators of Human D1 Dopamine Receptor: qHTS; potentiation, % at 10 µM; 0.036% of 360,000 active; D(1A) dopamine receptor (Homo sapiens), P21728; HEK293 TREx D1 cells, calcium flux, dopamine EC20 potentiation; in the data active means potentiation above about 30%
D1 ag: Allosteric Agonists of the Human D1 Dopamine Receptor: qHTS; HEK293 T-REx D1 cells, calcium flux, agonist mode; 1% of 360,000 active; activation, % at 2 µM; AID 504660, 2011
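Inducible HEK293 T-REx D1 cells, force-coupled to calcium signalling, were plated at 4000 cells/well with tetracycline and held overnight at 30 C. After no-wash calcium dye loading, compound-evoked calcium rise over 180 s flagged agonists.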
Of the large screens only hits and unclear results are named; the others gave an inactive call; ! = not active in a repeat. Only some compounds are listed: those with a hit (about 4% of all), similar ones and a draw of the others. Unless noted, no stated cut-off is given here; in the data, active means activation above about 30%; inactive means the rest.

COc1ccc(CN2CCCC(C(=O)Nc3cccc(-n4cccn4)c3)C2)cc1 (configuration not stated)	D1 antag -53
COc1ccc(-n2c3c(c(=O)[nH]c2=O)C(NC(C)=O)(C(F)(F)F)C(=O)N3)cc1 (configuration not stated)	D1 antag -54.0!
O=c1c2cccnc2[nH]c(=S)n1Cc1ccccc1	TRHR PAM 32
COc1cc(-c2cc(C)c3cccc(OC)c3n2)cc2c1OCCN(C(=O)CCn1nc(C)cc1C)C2	none (no result: D1 antag, TRHR PAM, TRHR agonist, D1 PAM, D1 ag)
Cc1ccccc1-n1nnnc1SCC(C)C	none
COc1ccc(COC(=O)N/N=C2/C[C@@H](O)[C@@H](O)[C@@H]3[C@@H]4C(=O)N(C[C@@H]5CCCO5)C(=O)[C@H]4CC[C@@H]23)cc1	none (no result: D1 antag, TRHR PAM, TRHR agonist, D1 PAM, D1 ag)
O=C(C[n+]1c(Cl)ccc2ccccc21)c1ccc2ccccc2c1	none (no result: D1 antag, TRHR PAM, TRHR agonist, D1 PAM, D1 ag)
CCCCC1CC2=C(C(=O)OC(C)(C)O2)C(c2ccc(Cl)cc2)O1 (configuration not stated)	none (no result: D1 antag, TRHR PAM, TRHR agonist, D1 PAM, D1 ag)
N/C(=N\OC(=O)c1cccnc1)c1ccc(Cl)cc1Cl	D1 antag -33.0
CSc1ccccc1NC(=O)Cn1ccsc1=N	none
CCCOC(=O)C(=O)NNc1ccccc1	TRHR PAM 32.1
CCOC(=O)C1(Nc2nccs2)Sc2ccccc2NC1=O (configuration not stated)	D1 antag -34
CCN(CC)CCNC(=O)C1(O)c2cc(Br)ccc2NC(=O)N1c1c(F)cccc1F (configuration not stated)	none
Clc1cccc(-c2ccc(/C=N/n3cnnc3)o2)c1	D1 antag -33
O=C1c2ccccc2S(=O)(=O)N1CC(O)COc1ccc(Cl)cc1 (configuration not stated)	none
Cc1cccn2c(Nc3ccccc3)c(-c3ccc(N4CCOCC4)cc3)nc12	D1 antag -44.8
CC(C)(C)c1cc(C(=O)NCc2ccccc2)ccn1	D1 antag -32
Cc1ccc2oc(-c3ccc(C)c(NC(=O)C(C)(C)Oc4ccc(Cl)cc4)c3)nc2c1	none
CCCCC(C(=O)O)C(C)CC(=O)Nc1ccn(-c2ccccc2)n1 (configuration not stated)	D1 antag -59
Cc1cc(Cl)cc(Cl)c1OCCCCN(C)C	none
CCOC(=O)c1c(NC(=O)c2c(-c3ccccc3)noc2C)sc(C)c1-c1ccccc1	none
CCOC(=O)c1ccc(COC(=O)CNC(=O)CNC(=O)Cc2ccccc2)cc1	none
CCc1cccc(C)c1Nc1nc2ccccc2n2cnnc12	none
COc1ccccc1C(=O)NC(CCSC)C(=O)NNC(=O)C(C)Oc1ccccc1F (configuration not stated)	none
CC1(C(=O)NC2CCN(Cc3ccccc3)CC2)CCN1Cc1ccc(OC(F)(F)F)cc1 (configuration not stated)	none (no result: D1 antag, TRHR PAM, TRHR agonist, D1 PAM, D1 ag)
COc1ccc(-c2cc(C(=O)NCCc3ccccc3)c3c(-c4ccccc4)[nH]nc3n2)cc1	D1 antag -40.2
CCOC(=O)c1c(C)[nH]c(NC(=O)NNC(=O)c2ccc(OC)cc2)c1C	none (no result: D1 PAM)
Cc1ccccc1Nc1nc(N)nc(CN2CCN(Cc3ccc4c(c3)OCO4)CC2)n1	none
CCOC(=O)CC1(NC(=O)c2cc(COc3ccc(F)c(F)c3)on2)CCCCC1	D1 ag 31
CC(C)(C)n1ncc2c(=O)n(Cc3ccccc3C(F)(F)F)cnc21	none (no result: D1 antag, TRHR PAM, TRHR agonist, D1 PAM, D1 ag)
Nc1nc(CN2CCN(Cc3ccc4c(c3)OCO4)CC2)nc(Nc2ccccc2)n1	D1 antag -47
Cc1cc(C)c2c(N)c(-c3nc4ccccc4[nH]3)sc2n1	Glioma ERSR ind inconclusive
COc1ccc(CNC(=O)CN(c2ccccc2OC)S(=O)(=O)c2ccc(C)cc2)cc1	D1 antag -32.1, D1 ag 43.7
COCCNC(=O)c1cnn2c(C(F)F)cc(-c3ccc(C)cc3)nc12	none
Cc1ccc(C(=O)Nc2ccc(S(=O)(=O)Nc3onc(C)c3C)cc2)cc1	none (no result: Glioma ERSR ind)
Cc1ccc(S(=O)(=O)N(C)c2cc(S(=O)(=O)N3CCOCC3)c(C)cc2C)cc1	none
Cc1cc(C(=O)Nc2ccccc2C(=O)O)ccc1NC(=O)COc1ccccc1Cl	TRHR PAM 35
CC1CN(Cc2cccn2-c2cccnc2)Cc2cc(Cl)ccc2O1 (configuration not stated)	none (no result: D1 antag, TRHR PAM, TRHR agonist, D1 PAM, D1 ag)
COC(=O)c1ccc(-c2noc(CN(C)Cc3ccncc3C)n2)cc1	D1 antag -41
CC(C)(C)c1ccc(Oc2ccc(NC(=O)c3ccco3)cn2)cc1	none
O=C(Nc1nnc(-c2ccc3c(c2)CCCC3)o1)C1CCCCC1	D1 antag -46
O=C(Cn1cc2c(n1)CCCC2)NCCCN1CCN(c2ccccc2F)CC1	D1 antag -35
CC(C)CCn1c(/C=C/c2ccccc2)nc2ccccc21	D1 antag -32.4
COc1cccc(C(C(=O)NC2CCCC2)N(Cc2ccco2)C(=O)c2ccco2)c1OC (configuration not stated)	D1 antag -37
CC(Cc1cccs1)NC(=O)c1cccs1 (configuration not stated)	none
CC(C)c1ccccc1OCC(=O)Nc1ccccc1C(=O)N1CCOCC1	none
CCn1c(=N)n(CC(O)COc2cccc(C)c2)c2ccccc21 (configuration not stated)	D1 ag 79
O=C(NCc1ccccc1)c1cc(Sc2cccc(Cl)c2)nc2ccccc12	none
Cc1ccc(NC(=O)c2cc(-c3cccs3)nc3ccccc23)nc1	D1 antag -48
Cc1c(Cl)cccc1NC(=O)CSc1sc2c(O)cc(=O)[nH]c2c1C#N	none
Cc1cc(C(=O)NCc2ccccc2C)c2c(C)nn(-c3cccc(F)c3)c2n1	D1 antag -46
CC(C)(C)CC(C)(C)N=C1Nc2ccc(Cl)cc2N[C@]12C[C@H]1CCCC(=O)N3CC[C@@H](C2)[C@@H]13	none (no result: D1 antag, TRHR PAM, TRHR agonist, D1 PAM, D1 ag)
Cc1cccc(C(C)(C)C)c1OCCOCCN1CCCC1	none
COc1ccccc1OCC(=O)N(Cc1nc(-c2ccc(Cl)cc2)no1)C(C)C	D1 antag -35.3
COc1ccc(Nc2nnc(-c3cc4c(ccc5ccccc54)oc3=O)s2)cc1	none (no result: Glioma ERSR ind)
O=c1c2[nH]c3cccc(Cl)c3c2ncn1CC1CCCO1 (configuration not stated)	D1 antag -30
O=C(NC1CCCCC1)c1cccc(COCC(F)(F)F)c1	none

Screens from PubChem BioAssay.
